Results filed as inconclusive are left out. A number with no mark means an inactive call. Active and inactive are the calls of the source. Calls follow the shape of the dose curve; as a rule, active = well fitted curve in the direction sought with a large enough effect; inconclusive = small, poorly fitted or top-dose-only effect, or effect the other way, or another doubt; inactive = no such curve, though single readings can be large or run the other way.
Experiment: Secondary Assay for lipid storage modulators: HepG2 cell LDSA assay for probe SAR
Details: HepG2 lipid droplet BODIPY, laser-scanning cytometry, 18-24 h; series mostly up to 46.1 µM; activity, negative = less lipid: at the top concentration
Text: NIH Molecular Libraries Probe Production Centers Network [MLPCN] NIH Chemical Genomics Center [NCGC] MLPCN Grant: 1 R03 MH085686-01 Assay Submitter (PI): Beller, Mathias; Max-Planck-Institut fur Biophysikalische Chemie NCGC Assay Overview: Storing lipids as a reservoir for energy or the anabolism of elementary metabolites is a common feature of probably all cells and is conserved from bacteria to humans. The universal cellular lipid storage organelle is the so-called lipid storage droplet (LD). Although ubiquitous, LDs share a simple structure composed of a hydrophobic core that harbors the storage lipids, which is shielded by a droplet-specific phospholipid monolayer to which proteins are attached. The current model of LD biogenesis involves an incorporation of the lipid core into the membrane leaflets of the endoplasmic reticulum (ER) followed by a subsequent budding-like maturation of a LD, which ultimately pinches off. Once released, LD volume can increase by localized lipogenesis or fusion of existing droplet. Storage lipids are re-mobilized enzymatically by lipase activity. Lipase regulation in the adipocyte is heavily studied and involves multiple components including catecholamine signaling, the LD-associated proteins Perilipin and comparative gene identification (CGI-58) and at least two lipases named hormone sensitive lipase (HSL) and adipocyte triglyceride lipase (ATGL). LD regulation outside of the adipocyte is poorly understood and only few components are known. However, there is an urgent need to learn more about ectopic fat depots as mislocalized storage of lipids, for example in the liver or muscle, is an eminent health problem associated with insulin resistance or the metabolic syndrome.
NCGC Assay Protocol Summary: The assay was performed with HepG2 cells, using an oleic acid feeding protocol similar to the S3 assay. We dispensed 4 uL of cells to give 700 cells/well into Greiner bio-one 1,536-well plates (black walled, clear bottom). Triacsin C (Sigma-Aldrich T-4540), an inhibitor of long-chain fatty acyl CoA synthetase that blocks synthesis of triglycerides, was used as a positive control for lipid under-storage using a final concentration of 20 uM. The orexin antagonist, SB408124 - previously identified to stimulate lipid over-storage, was used as a positive control for lipid over-storage using a final concentration of 20 uM. A total of 23 nL of compound solution of different concentrations were transferred to the assay plates using a Kalypsys pin tool equipped with a 1,536-pin array containing 10-nL slotted pins (FP1S10, 0.457-mm diameter, 50.8 mm long; V&P Scientific). One microliter of oleic acid was added (400 uM final concentration), and the plate was lidded with stainless steel rubber gasket lined lids containing pinholes. After 18-24 h incubation at […] and 95% humidity, 4 uL of the dyes BODIPY 493/503 (Molecular Probes) and the Cell Tracker Red CMTPX dye (Molecular Probes) were added to the wells to stain lipid droplets and enumerate cell number, respectively. Fluorescence was detected by excitation of the fluorophores with a 488-nm laser on an Acumen Explorer (TTP Lab Tech). The total intensity in channel 2 (500-530 nm) reflected lipid droplet accumulation. Cells were detected using channel 3 (575-640 nm) with 5-um width and 100-um depth filters. The ratio of the number of objects in PMT channel 2 over the number of objects in PMT channel 3 was also calculated. Percent activity was computed relative to an internal control (100% inhibited lipid droplet deposition due to the presence of 20 uM Triacsin C), which was added to 32 wells/plate.
For `COc1ccc(-c2cnc(SCC(=O)Nc3nc(C)cs3)n2Cc2ccco2)cc1`, the “activity, negative = less lipid” value was 20.8%. For `CCOc1ccc(CCNC(C)=O)cc1OCC`, the “activity, negative = less lipid” value was 15.6%. For `CCn1c(C(=O)NCCc2ccc(OC)c(OC)c2)cc2sc(Cl)cc21`, the “activity, negative = less lipid” value was 31.2%. With `CCOc1ccc(CCNC(=O)c2cc3sccc3n2CC=C(C)C)cc1OCC` the “activity, negative = less lipid” value was -19.5%. With `CCOc1ccc(CCNC(=O)C2=C(C)OCCO2)cc1OCC` the “activity, negative = less lipid” value was 13%. In the case of `O=C(NC1CCCc2c1cnn2-c1ccc(F)cc1F)c1cccs1` (stereo unspecified), the “activity, negative = less lipid” value is reported as -28.1%. With `CCn1c(-c2ccc(C)cc2)cnc1SCC(=O)Nc1nc(C)cs1` the “activity, negative = less lipid” value was -3.9%. In the case of `CCOC(=O)C1CCN(C(=O)C2(NC(=O)Nc3ccccc3Cl)CCCCC2)CC1`, the “activity, negative = less lipid” value is reported as 28.6%. With `COc1ccc(CCNC(=O)c2cc3sccc3n2Cc2ccc(Cl)cc2)cc1OC` the “activity, negative = less lipid” value was -24.7%. In the case of `COc1nc(-c2ccc3c(c2)OCO3)n(-c2ccc(NC(=O)CSc3ccccc3)cc2)n1`, the “activity, negative = less lipid” value is reported as 5.19%. With `CCOc1ccc(CCNC(=O)c2ccc3ccccc3n2)cc1OCC` the “activity, negative = less lipid” value was 61% [at 38.8 µM]. For `O=C(NC1CCCc2c1cnn2-c1ccc(F)cc1F)C1CCCCC1` (stereo unspecified), the “activity, negative = less lipid” value was 8.73%. With `CCOc1ccc(CCNC(=O)C2(c3ccccc3)CC2)cc1OCC` the “activity, negative = less lipid” value was -5.19%. For `Cc1ccc(-c2cnc(SCC(=O)Nc3nccs3)n2Cc2ccco2)cc1`, the “activity, negative = less lipid” value was 13%. For `Cc1csc(NC(=O)CSc2ncc(-c3ccccc3)n2Cc2ccco2)n1`, the “activity, negative = less lipid” value was 18.2%. In the case of `CCOc1ccc(CCNC(=O)c2cc3sccc3n2Cc2ccccc2)cc1OCC`, the Potency is reported as 14.1 µM (active). For `CCOc1ccc(CCNC(=O)c2cc3sccc3n2C)cc1OCC`, the Potency was 25 µM (active). For `O=C(NC1CCCc2c1cnn2-c1ccc(F)cc1F)c1cccc(=O)[nH]1` (stereo unspecified), the “activity, negative = less lipid” value was -20.9%. In the case of `COc1ccc(-c2cnc(SCC(=O)Nc3nccs3)n2Cc2ccccc2)cc1`, the “activity, negative = less lipid” value is reported as 7.79%. In the case of `CCOc1ccc(CCNC(=O)c2ccc(C3(C(F)(F)F)N=N3)cc2)cc1OCC`, the “activity, negative = less lipid” value is reported as 36.4%. In the case of `CCOc1ccc(CCNC(=O)c2ccc3[nH]ccc3c2)cc1OCC`, the “activity, negative = less lipid” value is reported as 67.5%. In the case of `COc1ccc(-n2ncc3c2CCCC3NC(=O)c2cnc(C)cn2)cc1` (stereo unspecified), the Potency is reported as 12.5 µM (active). In the case of `COc1ccc(-c2cnc(SCC(=O)Nc3nc(C)cs3)n2-c2ccccc2)cc1`, the “activity, negative = less lipid” value is reported as 6.49%. For `O=C(NCCc1ccc2c(c1)OCO2)c1cc2sccc2n1Cc1ccccc1`, the “activity, negative = less lipid” value was 11.7%. For `CCn1c(C(=O)NCCc2ccc(OC)c(OC)c2)cc2sccc21`, the “activity, negative = less lipid” value was -7.94%. In the case of `CCOc1ccc(CCNC(=O)c2cccs2)cc1OCC`, the “activity, negative = less lipid” value is reported as 40.3%. For `CCOc1ccc(CCNC(=O)c2cc3sccc3n2Cc2ccc(OC(F)F)cc2)cc1OCC`, the “activity, negative = less lipid” value was -20.8%. With `O=C(NC1CCCc2c1cnn2-c1ccc(F)cc1F)c1ccc2cc[nH]c2c1` (stereo unspecified) the “activity, negative = less lipid” value was 10.4%. For `CCOc1ccc(CCNC(=O)c2cccc(C(=O)c3ccccc3)c2)cc1OCC`, the “activity, negative = less lipid” value was 11.7%. In the case of `CCOc1ccc(CCNC(=O)c2cc3ccccc3o2)cc1OCC`, the “activity, negative = less lipid” value is reported as 29.9%. In the case of `O=C(NC1CCCc2c1cnn2-c1ccc(F)cc1F)c1ccccn1` (stereo unspecified), the Potency is reported as “inactive”.

— PubChem BioAssay AID492960 (National Center for Advancing Translational Sciences (NCATS), 2010)
